# Compound activity (PubChem)
# Sampled rows, rich in hits. Any-hit rate of the full collection: about 1.4%.
# Tb PYK inh = T. brucei pyruvate kinase inhibition | Potency, µM (doses to about 76.8 µM), for inactives: at the highest dose activity, negative = inhibition, usual class: inhibitors | AID 624173 | TbPYK enzyme, Kinase-Glo Plus ATP luminescence, 45 min | hit rate 0.12% among 410,000 | Q57TT1; also: nearly all actives have a fitted effect of over 50% in size
#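 Assay buffer: 50 mM TEA pH 7.2, 100 mM KCl, 10 mM MgCl2, 0.05% BSA, 0.01% Tween-20. Pyruvate kinase from T. brucei plus substrate met compound, then ADP (130 uM final). Luminescence was read post 45 min RT.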
# Giardia FBPA inh-1 = Giardia lamblia aldolase inhibition; A8B2U2; purified Giardia FBPA; Potency, µM (titrated, usually from 59.6 µM), for inactives: at the highest dose activity, negative = inhibition, hits mostly inhibitors; hit rate 0.71% among 290,000; AID 2451; also: nearly all actives have a fitted effect of over 55% in size
#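 40 nM FBPA preincubated 10 min at RT with compound (up to 57.5 uM final), then substrate plus GAPDH/TPI/NAD/arsenate coupling and diaphorase/resazurin added. Fluorescence read after 20 min at RT, 525/598 nm.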
# AmpC no deterg = AmpC beta-lactamase inhibition without detergent. P00811. AmpC nitrocefin hydrolysis, absorbance 480 nm, 0.0001% Triton. Potency, µM (doses to about 57.1 µM), inactives show at the highest dose activity change, negative = inhibition, actives largely listed as inhibitors. hit rate 0.52% among 330,000. AID 485341;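 also: plate controls were no compound for no effect and no enzyme for full effect; nearly all actives have a fitted effect of over 20% in size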
#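 20 mM phosphate pH 7.0 + 0.01% (detergent screen) or 0.0001% Triton X-100; 5.3 nM AmpC reagent; cpd preinc 15 min RT; nitrocefin (800 uM stock) to start; A480 q20 s × 4 min; Activity was normalised to no-enzyme and no-compound control wells.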
# AmpC detergent = blocks E. coli AmpC beta-lactamase in detergent assay; P00811; AmpC hydrolysis of nitrocefin, absorbance 480 nm, 0.01% Triton; Potency, µM (top dose mostly 114 µM), inactives show top-dose activity change, negative = inhibition, hits mostly inhibitors; hit rate 0.041% among 370,000;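 also: 0% = no-compound wells and -100% = no-enzyme wells; nearly all actives have a fitted effect of over 25% in size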
#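 AmpC (5.3 nM in the dispensed reagent) in 20 mM phosphate pH 7.0 with 0.01% (detergent screen) or 0.0001% Triton X-100 was preincubated with compounds for 15 min at room temperature. Nitrocefin was then added from an 800 uM solution, and hydrolysis was followed at 480 nm.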
# RE007 growth inh = less growth of the S. pombe RE007 Vpr strain | S. pombe RE007 Vpr strain, BacTiter-Glo ATP luminescence, 24 h | Potency, µM (doses to about 92.2 µM), for the others: top-dose activity change, negative = less growth, hits mostly inhibitors | hit rate 0.21% among 360,000; active = well fitted falling curve with a large enough effect; inconclusive = small, poorly fitted or top-dose-only effect; inactive = no such curve, though single readings can be large or run the other way; also: nearly all actives have a fitted effect of over 50% in size
#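 Fission yeast strain RE007, carrying one chromosomally integrated HIV-1 vpr copy, was seeded at OD 0.01 in PMG+AL medium with 23 nL pinned compound. After 24 h at 30 °C and 99% humidity, viability was read by BacTiter-Glo luminescence.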
# LmPK inhibitor = blocks Leishmania mexicana pyruvate kinase activity. hit rate 0.37% among 290,000. purified LmPK, Kinase-Glo ATP luminescence, 1 h. Potency, µM (highest dose often 57.5 µM), for inactives: at the highest dose activity change, negative = inhibition, hits mostly inhibitors. Q27686
# Target sequence (Q27686 whole entry, looked up): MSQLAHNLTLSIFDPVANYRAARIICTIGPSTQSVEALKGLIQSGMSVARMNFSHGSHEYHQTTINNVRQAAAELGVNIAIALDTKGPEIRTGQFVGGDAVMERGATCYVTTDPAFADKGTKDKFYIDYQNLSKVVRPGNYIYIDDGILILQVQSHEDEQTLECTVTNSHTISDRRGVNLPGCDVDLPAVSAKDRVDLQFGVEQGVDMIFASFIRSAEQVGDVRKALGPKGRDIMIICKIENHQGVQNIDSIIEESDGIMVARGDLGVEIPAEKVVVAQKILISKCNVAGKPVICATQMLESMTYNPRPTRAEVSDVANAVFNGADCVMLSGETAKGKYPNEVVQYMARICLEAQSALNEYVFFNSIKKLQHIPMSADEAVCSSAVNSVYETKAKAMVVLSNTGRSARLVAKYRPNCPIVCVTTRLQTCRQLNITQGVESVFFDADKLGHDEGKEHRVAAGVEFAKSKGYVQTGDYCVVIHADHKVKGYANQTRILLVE
#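 Purified LmPK (0.1 nM) with 0.5 mM PEP and 0.1 mM ADP in imidazole buffer pH 7.2 with MgCl2/KCl, 1 h at room temperature. ATP formed was read by luciferase luminescence and normalized to no-enzyme and uninhibited controls.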
# Giardia growth = inhibitors of Giardia lamblia growth; AID 2785; hit rate 5% among 1,500; Potency, µM (series often up to 57.5 µM), inactives show at the top dose activity change, negative = inhibition, usual class: inhibitors; Giardia lamblia trophozoite growth inhibition; shares compounds with Giardia FBPA inh-1;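 also: trophozoites exposed to compound for 48 h at 37 °C; nearly all actives have a fitted effect of over 70% in size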
# Mammal cell tox = mammalian cytotoxicity of Giardia aldolase inhibitor hits; mammalian cell viability counter-screen, qHTS; shares compounds with Giardia FBPA inh-1; AID 2786; hit rate 4% among 1,500; Potency, µM (highest dose often 57.5 µM), for the others: at the highest dose viability change, negative = toxicity, usual class: inhibitors;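 also: Chinese hamster ovary cells used as mammalian cytotoxicity surrogate; viability measured as cellular ATP by luminescence; compound exposure lasted 48 h before reading; nearly all actives have a fitted effect of over 60% in size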
# Giardia FBPA inh-2 = confirmation of Giardia fructose-bisphosphate aldolase inhibitors | hit rate 5% among 1,500 | shares compounds with Giardia FBPA inh-1 | purified Giardia aldolase enzyme activity, qHTS | Potency, µM (highest dose often 57.5 µM), for the others: at the top dose activity change, negative = inhibition, actives largely listed as inhibitors | AID 2787; also: nearly all actives have a fitted effect of over 45% in size
# Rabbit aldolase = blocks rabbit muscle aldolase in Giardia aldolase selectivity test | shares compounds with Giardia FBPA inh-1 | Potency, µM (highest dose often 57.5 µM), for the others: at the top dose activity, negative = inhibition, usual class: inhibitors | AID 2794 | hit rate 4% among 1,500 | Rabbit muscle FBPA enzyme inhibition, selectivity counter-screen; also: nearly all actives have a fitted effect of over 60% in size
# GAPDH coupling = GAPDH inhibition flagged for Giardia aldolase hits; GAPDH coupling enzyme counterscreen, biochemical, qHTS; shares compounds with Giardia FBPA inh-1; Potency, µM (highest dose often 57.5 µM), for the others: at the top dose activity change, negative = inhibition, actives largely listed as inhibitors; AID 2795; hit rate 6% among 1,500; also: nearly all actives have a fitted effect of over 55% in size
# * marks the source's active call; other numbers are inactive results; ? = inconclusive; · = not tested or not shown; [ ] = dose if it differs, or a comment. Unless noted, calls follow the shape of the dose curve; as a rule, active = well fitted curve in the direction sought with a large enough effect; inconclusive = small, poorly fitted or top-dose-only effect, or another doubt; inactive = no such curve, though single readings can be large; an effect the other way counts as inactive or inconclusive. Unless noted, % is scaled to controls: 0 for no effect and ±100 for the full control effect; potency is read from the fitted curve at half-maximal effect.
SMILES,Tb PYK inh,Giardia FBPA inh-1,AmpC no deterg,AmpC detergent,RE007 growth inh,LmPK inhibitor,Giardia growth,Mammal cell tox,Giardia FBPA inh-2,Rabbit aldolase,GAPDH coupling
COc1ccc(CCNc2nc(SCc3ccccc3Cl)nc3ccccc23)cc1OC,1.8%,·,·,-5.3%,·,·,·,·,·,·,·
CCCOc1ccc(Nc2nc(SC)ncc2C(=O)OCC)cc1,11.7%,·,·,15.9%,·,·,·,·,·,·,·
O=c1c2sccc2[nH]c(=S)n1-c1ccccc1,?,17.7µM*,-21.9%,5.1%,-10.6%,-21.1%,?,1.1%,-3.5%,-3.7%,4.3%
O=C1c2ccccc2-c2nc3ccccc3cc21,-4.4%,2.3%,-4.2%,-1.3%,7.1%,?,·,·,·,·,·
O=C(NC(=S)N(CCO)Cc1ccccc1)c1cc(Br)ccc1Cl,1.9%,15.8µM*,-33.5%,0.9%,17.8%,3.0%,12.3%[10.4 µM],4.2%,9.6%,11.3%,17.0%
O=c1[nH]c(=S)[nH]c2sccc12,-21.3%,7.06µM*,-11.5%,10.3%,19.7%,5.9%,-5.7%[38.3 µM],-6.2%,-11.7%,-14.8%,-9.3%
[NH-]c1ncnc2c1N=C[N+]2=CC=CCO,-4.0%,8.91µM*,-14.4%,1.1%,·,2.4%,-10.3%[38.3 µM],8.4%,2.2%,5.9%,11.4%
CSC1=NSC2=NC(=O)/C(=C/c3coc4ccc(O)cc4c3=O)C(=N)N12,-20.1%,-14.6%,-35.7%,?,-0.5%,2.2%,·,·,·,·,·
CN1CCN(Cc2coc3c(Cl)cc(Cl)cc3c2=O)CC1,-20.5%,12.6µM*,-11.3%,-8.4%,-1.5%,-0.8%,-12.1%,-8.3%,2.4%,7.8%,-11.2%
Cc1ccc(-n2nc(CO)c(C(=O)NC(C)CCCc3ccccc3)n2)cc1 (stereo not drawn),0.8%,·,·,-3.5%,·,·,·,·,·,·,·
CCCN1C(=O)c2[nH]nc(-c3ccccc3O)c2C1c1cccc(OCc2ccccc2)c1 (stereo not drawn),0.2%,·,·,11.2%,·,·,·,·,·,·,·
COc1ccc(NC(=O)NC(C)c2c(-n3cccc3)sc3c2CCN(C)C3)c(OC)c1 (stereo not drawn),-2.0%,·,·,-5.1%,·,·,·,·,·,·,·
O=C(O)c1cc(Br)ccn1,2.7%,15.8µM*,-35.1%,5.4%,-10.1%,-2.2%[11.5 µM],-7.8%[10.4 µM],8.7%,0.9%,0.0%,4.0%
O=S(=O)(Nc1ccc(-c2ccc(N3CCCCC3)nn2)cc1)c1ccc(OC(F)(F)F)cc1,2.1%,·,·,15.7%,·,·,·,·,·,·,·
NS(=O)(=O)c1ccc(CCNCC#Cc2ccccc2)cc1,3.2%,22.4µM*,-21.7%,-15.8%,1.9%,-1.8%,42.9%,-6.9%,0.3%,-0.8%,8.7%
O=C(CSc1nc(O)cc(=O)n1-c1ccccc1)Nc1ccc2c3c(cccc13)CC2,5.2%,-1.5%,-45.0%,-14.5%,9.0%,2.0%,·,·,·,·,·
